We go through 13 compounds from PubChem BioAssay.

The nature of test [1]: compounds binding Alexa647 anti-His antibody – biochemical, small-molecule microarray, 635 nm fluorescence, artefact control for SMM control protein annotation, primary screen (AID 1128).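 Further: score merges feature fluorescence with signal-to-noise for each printed compound spot.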 As to conditions: higher = more signal.
The subject of test [2] is Human papillomavirus type 1a E7 protein (residues 1-88). Description: HPV1a E7 small-molecule binders, primary screen, biochemical, small-molecule microarray, residues 1-88, 635 nm (AID 1129). Particulars: small-molecule microarray binding, fluorescence 635 nm; higher = more signal.
In test [3] the target is Focal adhesion kinase 1 (Homo sapiens) (UniProt Q05397). The test is described as follows: PTK2 protein binding on printed compound slides – biochemical, small-molecule microarray, 635/667 nm fluorescence, BSA, DTT, primary screen (AID 1130).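 Further: composite of spot emission at 667 nm and signal to noise over triplicate slides.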 Particulars: 635 nm fluorescence, higher = more signal.
Sequence of Focal adhesion kinase 1 (Homo sapiens) (Q05397 whole entry, looked up): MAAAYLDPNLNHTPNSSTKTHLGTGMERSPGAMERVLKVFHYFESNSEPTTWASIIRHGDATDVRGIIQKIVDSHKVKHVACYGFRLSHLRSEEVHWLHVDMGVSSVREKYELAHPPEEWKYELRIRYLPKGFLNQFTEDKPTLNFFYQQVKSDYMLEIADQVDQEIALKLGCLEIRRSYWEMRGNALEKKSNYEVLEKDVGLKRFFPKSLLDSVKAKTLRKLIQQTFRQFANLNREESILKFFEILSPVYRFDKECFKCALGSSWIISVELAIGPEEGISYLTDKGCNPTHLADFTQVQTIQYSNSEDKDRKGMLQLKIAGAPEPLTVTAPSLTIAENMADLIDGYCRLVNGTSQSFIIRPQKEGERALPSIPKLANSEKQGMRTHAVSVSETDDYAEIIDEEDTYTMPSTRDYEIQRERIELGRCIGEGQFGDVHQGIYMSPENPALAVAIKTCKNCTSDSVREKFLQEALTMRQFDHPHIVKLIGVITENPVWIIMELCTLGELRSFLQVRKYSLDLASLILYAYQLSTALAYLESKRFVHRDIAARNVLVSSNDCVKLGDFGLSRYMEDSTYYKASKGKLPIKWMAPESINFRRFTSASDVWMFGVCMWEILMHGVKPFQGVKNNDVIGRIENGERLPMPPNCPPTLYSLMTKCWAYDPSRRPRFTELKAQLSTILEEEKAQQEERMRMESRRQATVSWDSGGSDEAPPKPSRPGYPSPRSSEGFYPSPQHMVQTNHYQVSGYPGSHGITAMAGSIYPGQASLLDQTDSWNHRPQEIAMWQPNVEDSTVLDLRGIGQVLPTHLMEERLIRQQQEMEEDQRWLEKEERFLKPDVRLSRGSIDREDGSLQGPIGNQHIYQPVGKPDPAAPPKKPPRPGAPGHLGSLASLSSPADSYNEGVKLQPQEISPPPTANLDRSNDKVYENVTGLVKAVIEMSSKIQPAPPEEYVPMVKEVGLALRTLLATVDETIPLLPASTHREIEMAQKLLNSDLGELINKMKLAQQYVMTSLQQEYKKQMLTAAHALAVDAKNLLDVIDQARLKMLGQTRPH
For test [4], the system named is Fibrinogen (Alexa647-labelled). The test is described as follows: Alexa647-fibrinogen binding to printed small molecules – biochemical, small-molecule microarray, 635/667 nm fluorescence, artefact control for SMM control-protein annotation, profiling panel (AID 1131).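 Further: z-score merges 667 nm fluorescence with per-spot signal-to-noise over triplicate slides.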 As to conditions: fibrinogen-A647 binding fluorescence, higher = more signal.
For test [5], the target named is Follistatin (Homo sapiens) (UniProt P19883). The test is described as follows: FST protein binding to printed compounds – biochemical, small-molecule microarray, 635/667 nm fluorescence, primary screen (AID 1132). As to conditions: 635 nm fluorescence, higher = more signal.
Sequence of Follistatin (Homo sapiens) (P19883 whole entry, looked up): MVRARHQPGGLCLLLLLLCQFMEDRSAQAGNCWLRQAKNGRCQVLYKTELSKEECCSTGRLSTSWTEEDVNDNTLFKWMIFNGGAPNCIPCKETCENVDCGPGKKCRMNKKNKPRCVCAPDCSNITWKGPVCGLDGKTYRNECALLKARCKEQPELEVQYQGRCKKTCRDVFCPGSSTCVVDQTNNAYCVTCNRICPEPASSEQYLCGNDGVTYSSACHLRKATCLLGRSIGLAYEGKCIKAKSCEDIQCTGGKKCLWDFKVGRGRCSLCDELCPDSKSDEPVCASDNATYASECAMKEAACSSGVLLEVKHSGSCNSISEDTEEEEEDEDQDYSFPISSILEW
Test [6] has as its target Fibroblast growth factor 2 (Homo sapiens) (UniProt P09038). The test is described as follows: basic fibroblast growth factor binding to printed compounds – biochemical, small-molecule microarray, 635/667 nm fluorescence, primary screen (AID 1133). As to conditions: FGF2, fluorescence 635/667, higher = more signal.
Test [7] in a line: JC-1 mitochondrial potential readout, lung cancer cells – cell-based, A549, JC-1 fluorescence, basal, 24 h, 100 nL, profiling panel (AID 1138).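 Further: A549 lung adenocarcinoma cells under basal conditions with no added stimulus; test concentration not given here.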 Particulars: higher = more signal.
The next test has as its system Lefty1. Description: Lefty1 protein binding to printed compounds – biochemical, small-molecule microarray, 635/667 nm fluorescence, primary screen (AID 1139). Particulars: fluorescence 635/667, higher = more signal.
Test [8] deals with wheat germ agglutinin (Triticum aestivum), Alexa647-labelled. Description: Alexa647-WGA lectin binding to printed small molecules – biochemical, small-molecule microarray, 635/667 nm fluorescence, artefact control for SMM control-protein annotation, profiling panel (AID 1140).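 Further: score merges 667 nm feature emission with signal to noise over triplicate slides.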 Particulars: WGA-A647 binding, 635 nm fluorescence, higher = more signal.
Test [9] addresses Luciferin 4-monooxygenase (Photinus pyralis) (UniProt P08659). Description: inhibition of purified Photinus pyralis luciferase – biochemical, luminescence, purified enzyme, 2006 set, primary screen (AID 1141).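 Further: cell-free assay with purified firefly luciferase at 100 ng per well in PBS; test concentration not given here.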 As to conditions: purified firefly luciferase, SteadyGlo luminescence, 30 min; higher = more signal, called active from +8 up or from −8 down.

Calls of active or inactive are those of the source.

Sequence of Fibroblast growth factor 2 (Homo sapiens) (P09038 whole entry, looked up): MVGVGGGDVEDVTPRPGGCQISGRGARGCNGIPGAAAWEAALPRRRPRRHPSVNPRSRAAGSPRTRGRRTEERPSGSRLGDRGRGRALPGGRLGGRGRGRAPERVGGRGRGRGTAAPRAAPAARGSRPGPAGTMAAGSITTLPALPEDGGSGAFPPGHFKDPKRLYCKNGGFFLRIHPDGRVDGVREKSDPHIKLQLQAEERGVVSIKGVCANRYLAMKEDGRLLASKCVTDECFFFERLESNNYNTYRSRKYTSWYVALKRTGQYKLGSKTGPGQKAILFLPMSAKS
Sequence of Luciferin 4-monooxygenase (Photinus pyralis) (P08659 whole entry, looked up): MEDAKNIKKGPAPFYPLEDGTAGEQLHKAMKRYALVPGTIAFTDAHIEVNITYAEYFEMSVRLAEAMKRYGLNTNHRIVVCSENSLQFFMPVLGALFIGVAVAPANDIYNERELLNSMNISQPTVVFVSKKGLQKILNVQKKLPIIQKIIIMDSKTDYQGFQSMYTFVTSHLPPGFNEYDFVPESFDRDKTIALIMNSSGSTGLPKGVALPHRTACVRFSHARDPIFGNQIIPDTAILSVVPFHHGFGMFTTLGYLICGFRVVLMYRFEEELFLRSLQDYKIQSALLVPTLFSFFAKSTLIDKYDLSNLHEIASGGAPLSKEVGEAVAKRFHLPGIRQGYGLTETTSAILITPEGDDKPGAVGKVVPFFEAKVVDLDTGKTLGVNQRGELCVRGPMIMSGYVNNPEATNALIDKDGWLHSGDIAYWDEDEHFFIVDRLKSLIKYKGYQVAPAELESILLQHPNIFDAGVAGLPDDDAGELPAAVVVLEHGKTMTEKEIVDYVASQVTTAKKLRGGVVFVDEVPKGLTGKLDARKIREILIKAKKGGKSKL

Regarding `CN1C(=O)[C@]2(CCS(=O)(=O)c3ccccc3)N=C(c3ccc(OCCCO)cc3)O[C@@H]2c2ccccc21`, the composite z-score amounted to 2.44 in test [1]; 1.27 in test [2]; 1.26 in test [3]; 0.495 in test [4]; 1.47 in test [5]; 0.699 in test [6]. Besides, the figures for the composite z-score (in the test on Lefty1; in test [8]) were 0.34 and 0.318, respectively. The figures for the z-score in [7] and in test [9] were 1.87 and -1.76 (inactive), respectively.
`Cc1c(-c2ccc(-c3ccc(Cl)c(Cl)c3)o2)nc(-c2ccccc2)c2c1CO[Si]2(C(C)C)C(C)C`: the composite z-score was 0.466 in test [1]; 0.168 in [2]; -0.0127 in test [3]; 0.407 in test [4]; -0.161 in test [5]; -0.255 in test [6]. Besides, the figures for the composite z-score (with Lefty1; in test [8]) were 0.351 and 0.284, respectively. Besides, the z-score in test [7] is -0.777; in test [9], -0.056 (inactive).
On to `COc1ccccc1CN1C(=O)c2ccccc2[C@](Cc2ccccc2I)(C(=O)NCCCN(C)C)[C@@H]1c1ccc(CO)cc1`, for which the composite z-score in test [1] worked out at 0.237; in test [2], 1.21; in [3] it was 0.904; in test [4], 0.944; in test [5], 0.489; in test [6], 0.141. Further, the composite z-score in the test on Lefty1 was 0.0523; in [8], 0.0618. Also, the z-score in [7] was -2.4; in test [9], -0.644 (inactive).
Take `[N-]=[N+]=NCc1ccccc1C[C@]1(C(=O)NCc2ccccc2)N=C(c2ccc(OCCCO)cc2)O[C@H]1c1ccccc1CN=[N+]=[N-]`: the composite z-score in test [1] is 1.75; in test [2], 0.986; in test [3], 0.586; in [4], 0.91; in test [5] it was 0.821; in test [6], -0.31. Besides, the results for the composite z-score (in the test with Lefty1; in test [8]) were -0.503 and 0.328, respectively. The z-score was 0.064 in test [7] and -1.16 (inactive) in test [9].
As to `COCC(=C=CC[C@@H](O)c1ccc(OCCO)cc1)C[C@@H](O)COCc1ccccc1`, the composite z-score in [1] is 1.29; in test [2] it was 0.893; in [3], 0.106; in test [4], -0.262; in test [5], 1.34; in [6], 1.41. Besides, the composite z-score in the test with Lefty1 came to 1.01; in [8] it was 0.904. In addition, the z-score in test [7] is 0.974; in [9], -1.7 (inactive).
Regarding `CCCCN1CC=CC23O[C@@H]4C=CCOC(=O)[C@@H]4[C@H]2C(=O)N(CCO)[C@@H]3C1=O` (stereo not given in full), the composite z-score was -0.211 in test [1]; -0.629 in test [2]; -0.681 in test [3]; -0.717 in test [4]; -1.06 in test [5]; -1.39 in test [6]. Moreover, the composite z-score with Lefty1 was -1.45; in test [8] it was -1.29. Also, the z-score in test [7] was 0.0309; in [9], 0.0308 (inactive).
Turning to `[N-]=[N+]=NCc1ccccc1C[C@]1(C(=O)O)COC(c2ccc(OCCCO)cc2)=N1`, the composite z-score is -0.615 in [1]; -1.13 in test [2]; -0.217 in test [3]; -2.49 in [4]; -0.21 in [5]; -0.855 in [6]. Further, the composite z-score in the test on Lefty1 was -0.212; in [8] it was -0.0491. The z-score in test [7] was -0.103; in test [9], -0.536 (inactive).
Take `COCC1=C([C@H](O)CCc2ccccc2)[C@H](CO)n2c(=O)n(-c3ccccc3)c(=O)n2C1`: the composite z-score in [1] was -0.507; in [2] it was -0.364; in [3], -0.044; in [4], -0.325; in test [5], 0.0942; in test [6], 1.08. In addition, the composite z-score was -0.0597 in the test with Lefty1 and 0.361 in test [8]. The z-score in test [7] is -0.152; in [9] it was -1.59 (inactive).
On to `C=C(COC)/C(=C/C[C@H](OC(=O)c1ccncc1)c1cccc(OCCO)c1)c1cnc2ccccc2c1`, for which the composite z-score is 2.08 in [1]; 1.22 in [2]; 0.521 in test [3]; 0.893 in test [4]; 1.36 in test [5]; 0.694 in [6]. The figures for the composite z-score (in the test on Lefty1; in test [8]) were 1.62 and 1.4, respectively. The z-score in test [7] is 0.365; in [9], -0.631 (inactive).
Turning to `C=C(CC1([C@@H](NP(=O)(c2ccccc2)c2ccccc2)[C@H]2C[C@@H]2CCN(C(=O)OCC)S(=O)(=O)c2ccc(C)cc2)CC1)c1ccccc1`, the composite z-score in test [1] is 1.74; in test [2] it was 1.22; in [3], 1.15; in [4], 0.781; in test [5], 0.712; in test [6], -0.804. The composite z-score in the test on Lefty1 was -0.162; in [8], 0.593. For the same compound, the z-score in test [7] is 0.782; in test [9], 2.49 (inactive).
`CC(C)[C@@H](C(=O)O)n1cc(-c2ccccc2)nn1`: the composite z-score in test [1] stood at 0.808; in test [2], 1.14; in test [3] it was 0.866; in [4] it was 0.924; in test [5] it was 0.098; in test [6] it was 0.112. Besides, the composite z-score in the test on Lefty1 was -0.0617; in test [8] it was 1.15. Also, the z-score in [7] is -0.138; in test [9], 0.131 (inactive).
As for `COc1ccc(NC(=O)O[C@H]2[C@H](OC(=O)Nc3ccc4c(c3)OCO4)[C@H](OC(=O)Nc3ccc4c(c3)OCO4)[C@@H](OC)O[C@@H]2CO)cc1`, the composite z-score worked out at 1.45 in [1]; 1.25 in test [2]; 0.216 in test [3]; 0.362 in [4]; 1.29 in test [5]; 0.319 in [6]. The composite z-score in the test with Lefty1 turned out to be 0.293; in test [8] it was 0.8. Also, the values for the z-score in [7] and in test [9] were 0.0258 and -6.52 (inactive), respectively.
On to `COC(=O)c1ccc([C@H](NC(=O)c2ccccc2)[C@]2(C)C[C@H]2C2CCCCC2)cc1`, for which the composite z-score was 0.494 in [1]; 1.18 in test [2]; 0.591 in test [3]; 0.707 in test [4]; 0.412 in test [5]; -0.639 in test [6]. Also, the results for the composite z-score (with Lefty1; in test [8]) were -0.41 and 1.21, respectively. Also, the z-score in [7] is 0.85; in [9], 1.51 (inactive).
